According to PubChem BioAssay (NCI):
About 79,000 compounds went through this panel and 15% of them were active in at least one assay; those are over-represented in the sample as a whole. Values without a mark were called inactive. Calls of active or inactive are those of the source. Rule as the data show it: active = growth inhibition above about 70%; inactive = the rest.

Experiment: NCI Yeast Anticancer Drug Screen. Data for the rad50EPP+ strain (AID 151);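 also: 0% = growth of vehicle-treated control cultures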
Conditions: S. cerevisiae rad50 mutant strain, hits give high values
Procedure: Growth inhibition of yeast strains with defined genetic alterations is measured as a screen for potential anti-cancer activity. Selected strains with alterations in DNA damage repair or cell cycle control were exposed to compounds and growth inhibition was measured relative to vehicle treated controls. The strain used in this assay is rad50EPP+

Structure (SMILES)	growth inhibition (at 1.2 µM) [%]	growth inhibition (at 3.7 µM)	growth inhibition (at 11.0 µM)	growth inhibition (at 33.0 µM)	growth inhibition (at 100.0 µM)
COc1ccc(-c2cc(-c3cc(C)cc(Cl)c3O)nc3[nH]c(=S)[nH]c(=S)c23)cc1	3	-5%	-14%	-15%	-15%
Brc1ccc(B2Nc3ccccc3N2)cc1	10	19%	29%	34%	42%
C[N+](C)([O-])CCCNc1c2ccccc2nc2cccc([N+](=O)[O-])c12	28	44%	79% (active)	94% (active)	95% (active)
CC(C)C(=O)CC(Sc1ccc(N)cc1)c1ccccc1 (stereo not given)	-5	-4%	1%	6%	8%
Cc1cc(OCc2nc(N)nc(N)c2-c2ccc(Cl)c(Cl)c2)ccc1[N+](=O)[O-]	-1	-3%	-1%	-1%	-1%
CC(C)=CCC/C(C)=C/CN1C(=O)C=CC1=O	57	86% (active)	99% (active)	99% (active)	99% (active)
NC(=S)N1N=C2c3ccccc3CC[C@@H]2[C@@H]1c1ccccc1	-31	-36%	-49%	-40%	-23%
OC(Cc1cccc2ccccc12)CN1CCC(c2ccccc2)CC1 (stereo not given)	24	5%	23%	38%	60%
